Test results reported in the supplement of paper PMC3334620.
In all, about 33,000 sequences were measured (“E-score (-0.5 to 0.5)”: median about -0.043, highest 2% from about 0.37 on). Many of the other results were omitted from the sample, so the highest values are more common in it than they were.

molecular target: T1, Upc2 (UniProt Q12151); assay: PBM E-score (8-mer binding enrichment) (E-score (-0.5 to 0.5)); higher = stronger / more preferred TF binding; conditions: protein concentration: 200 nM; construct: GST-full length
T1 sequence: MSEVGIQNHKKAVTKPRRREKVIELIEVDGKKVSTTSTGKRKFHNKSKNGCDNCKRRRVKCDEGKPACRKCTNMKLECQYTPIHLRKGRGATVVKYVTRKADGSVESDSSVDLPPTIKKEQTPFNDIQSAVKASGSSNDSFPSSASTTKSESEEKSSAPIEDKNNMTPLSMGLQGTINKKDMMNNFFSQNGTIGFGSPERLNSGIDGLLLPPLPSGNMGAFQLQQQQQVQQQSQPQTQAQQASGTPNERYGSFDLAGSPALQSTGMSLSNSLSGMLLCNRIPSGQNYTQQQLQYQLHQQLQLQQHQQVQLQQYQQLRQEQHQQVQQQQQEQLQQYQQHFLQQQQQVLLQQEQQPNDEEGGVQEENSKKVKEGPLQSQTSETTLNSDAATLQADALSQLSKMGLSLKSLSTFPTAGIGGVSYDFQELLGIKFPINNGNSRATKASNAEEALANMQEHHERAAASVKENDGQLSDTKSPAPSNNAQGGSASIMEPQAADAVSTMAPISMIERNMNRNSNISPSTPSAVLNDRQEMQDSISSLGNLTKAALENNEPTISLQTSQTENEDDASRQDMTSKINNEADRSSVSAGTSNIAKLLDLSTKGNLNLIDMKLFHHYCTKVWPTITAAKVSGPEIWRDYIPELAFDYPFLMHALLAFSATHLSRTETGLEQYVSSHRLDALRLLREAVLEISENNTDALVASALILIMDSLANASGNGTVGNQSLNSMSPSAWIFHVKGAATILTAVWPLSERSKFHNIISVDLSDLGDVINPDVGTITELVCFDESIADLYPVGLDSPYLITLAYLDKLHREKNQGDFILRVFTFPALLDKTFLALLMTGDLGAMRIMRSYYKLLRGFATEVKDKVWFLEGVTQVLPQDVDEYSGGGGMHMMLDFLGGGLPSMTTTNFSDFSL
Description: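 Universal 'all 10-mer' protein binding microarrays (Agilent AMADID 015681) probed with GST-tagged S. cerevisiae TFs (full-length or DBD) made by in vitro transcription/translation (PURExpress), about 100-200 nM. Bound TF was detected with fluorescent anti-GST. Each ungapped 8-mer (which stands for itself and its reverse complement) is scored by the PBM enrichment score (E-score), a modified Wilcoxon-Mann-Whitney statistic from -0.5 to +0.5, computed with the Universal PBM Analysis Suite. Scale: above 0.35 generally sequence-specific binding.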

Row | Sequence | PBM E-score
1 | CACGTTTA | 0.363
2 | ACGAGCGA | 0.379
3 | AAGCCTAT | -0.0475
4 | ATGCTGAA | -0.151
5 | CTACGGCA | 0.0153
6 | GGACTACA | -0.219
7 | GATGGTAC | 0.139
8 | CCTGAGAA | -0.0858
9 | GTGTGGCA | -0.371
10 | CATTACGA | 0.316
11 | AGTCTTTC | -0.0324
12 | CCGGAGAC | -0.0181
13 | GAAAACTC | -0.114
14 | CATCGTGA | 0.0225
15 | CTGTACGA | 0.488
16 | CGTTGCTA | 0.0827
17 | TGTAGGAA | -0.0273
18 | TAGTACCA | -0.148
19 | AGTATATC | 0.0604
20 | AACAGATT | -0.0821
21 | ACGAAGGG | 0.287
22 | AATCGTAT | 0.44
23 | GCAAACAC | -0.00637
24 | ACGAGAAG | 0.277
25 | ACATCGTC | -0.00985

Row | Sequence | PBM E-score
26 | CGACCGTC | -0.0557
27 | ATTTTACC | 0.00835
28 | ATAAAAAG | 0.0686
29 | GATCTCCC | -0.162
30 | GCCGTGCA | -0.291
31 | CTACAATC | 0.0566
32 | AAAACCAC | -0.0422
33 | ATTCTAAA | 0.155
34 | ATTATACC | 0.144
35 | GCATACCA | 0.00545
36 | AAGGTTCA | -0.145
37 | GTGTCGGA | 0.0733
38 | ACCTCAGT | -0.0386
39 | ATGATCTA | -0.00479
40 | GTTAAAAA | 0.11
41 | GAGTCAAA | -0.229
42 | CTAACGAC | 0.279
43 | TCTACGAA | 0.335
44 | CACGAGTG | 0.0785
45 | ACGTAAAA | 0.268
46 | AGCTAATC | -0.0679
47 | CCTTCGTA | 0.441
48 | ATTTAACG | 0.387
49 | AGCCGTGG | -0.17
50 | AGTTCAAC | 0.00196

Row | Sequence | PBM E-score
51 | AGAGCATG | -0.17
52 | CGTATATC | 0.454
53 | ATGGGCCC | -0.0858
54 | AGCTCGTA | 0.473
55 | TTACGGAA | 0.258
56 | ATAAACGG | 0.434
57 | ACGAACGA | 0.435
58 | GGATCGTA | 0.422
59 | CGCATTCA | -0.00072
60 | CCGATACC | -0.00432
61 | CCATGCCG | -0.135
62 | ACGGGCTC | 0.128
63 | GTGTTCAA | -0.00045
64 | CCAAGTGG | -0.186
65 | GCACGATA | -0.0168
66 | ACCGATCT | -0.0555
67 | TCGGTGCA | -0.104
68 | AAGCGGCT | -0.0364
69 | AGTCGAGC | -0.152
70 | GCGTAAAC | 0.352
71 | CGTACGCA | 0.345
72 | AAATACTC | -0.0601
73 | CTCGTAAA | 0.482
74 | ATCCGAGG | 0.18
75 | ACTGAGAT | -0.184

Row | Sequence | PBM E-score
76 | ACCGATAA | 0.158
77 | CGGTACGC | 0.324
78 | CCAGAGGA | -0.256
79 | AGTCCAAT | -0.149
80 | TCCGGGAA | -0.0708
81 | AACGAGGA | 0.428
82 | ACCGACGT | 0.238
83 | GGCGTCTA | -0.152
84 | ATACGGCC | 0.416
85 | AGTAAAAG | 0.168
86 | ATAAACGC | 0.344
87 | ACTTATTG | -0.116
88 | CATTGCGA | -0.0248
89 | CCTAGCGA | -0.299
90 | GGCGTATA | 0.434
91 | CGTTTACA | 0.441
92 | CGTTTAGA | 0.466
93 | AGAGGCCT | -0.0685
94 | CAGCACAA | 0.0156
95 | AGTCCTCA | -0.296
96 | CTTAACGC | 0.17
97 | ATTGGTTA | -0.0342
98 | ATACTCAT | -0.111
99 | CCATAGAA | -0.25
100 | AGCGAGAG | 0.229

Row | Sequence | PBM E-score
101 | GGTACGCA | 0.252
102 | TGAAAAAA | 0.0284
103 | AACGCTAT | 0.0885
104 | GCTCGTTA | 0.39
105 | ATAACGAA | 0.197
106 | GCGAGGCC | 0.2
107 | CCAGTTAC | -0.21
108 | ATTACGTA | 0.309
109 | CAACGGGG | -0.0318
110 | ACGTAAAC | 0.345
111 | CGATTGAA | 0.0171
112 | CTCGTACA | 0.489
113 | GTTGTTTA | 0.0127
114 | CTCGAACA | -0.00626
115 | CAGGTACA | -0.226
116 | TTATCCAA | 0.0246
117 | TCTCCTAA | -0.00947
118 | CAGGAACC | -0.161
119 | AACTCGTC | 0.0662
120 | GGAACGCA | 0.174
121 | TACGACGA | 0.465
122 | CTCGTTGA | 0.313
123 | AATATACG | 0.465
124 | GGCAAGGA | -0.205
125 | CATCGATC | -0.0852

Row | Sequence | PBM E-score
126 | TCCTACGA | 0.256
127 | GACGGTGC | 0.0569
128 | AGGGAACA | -0.22
129 | CTACGAGC | 0.393
130 | CGTTAAAG | 0.4
131 | CTGGCGAA | -0.174
132 | ATCAGTGC | -0.0682
133 | ACGAGGCC | 0.381
134 | ATCGATGA | -0.0519
135 | CGTATGGC | 0.413
136 | ATGGTACG | 0.388
137 | GTTTCGAA | 0.0998
138 | ACGACAGG | 0.359
139 | ACCGTACC | 0.366
140 | TAACTCGA | 0.109
141 | GTGGATAA | -0.151
142 | AGAAGCGG | -0.222
143 | GTATAGAA | 0.345
144 | TACCATGA | -0.108
145 | GCGTAGAA | 0.0848
146 | GCCTCGTA | 0.473
147 | AACACCTT | 0.0752
148 | AGCGTGGA | -0.0828
149 | AAGCTCAC | -0.0662
150 | TCGCACGA | 0.0732

Row | Sequence | PBM E-score
151 | AGTACCAA | -0.0772
152 | CCTGCGCG | -0.0152
153 | CTCGCCCA | -0.102
154 | ATTCGTGC | -0.094
155 | GCGCTCCA | -0.195
156 | AGAATCAG | -0.0805
157 | TCGAACGA | 0.368
158 | CCATACTA | -0.101
159 | TAACTGAA | -0.0941
160 | GGTTCGGA | -0.168
161 | TGTATAAA | 0.156
162 | GAGCTTGC | -0.231
163 | AACATCAT | -0.094
164 | GACCAAGC | -0.234
165 | CGTTTATC | 0.425
166 | ACGACTCT | 0.319
167 | AATCGTCC | -0.0549
168 | CTACCGTA | 0.301
169 | CAAAAGCA | 0.0182
170 | GGGTACCA | -0.275
171 | GCCCTCGC | 0.219
172 | CGCTACGA | 0.421
